Compound activity as filed in PubChem.
mHTT-CaM PPI inh – mutant huntingtin-calmodulin interaction inhibitors – biochemical, AlphaScreen, primary screen | P42858 | AlphaScreen His-mHTT/GST-CaM binding, luminescence | inhibition, % at 15 µM | actives 3.6% (n = 190,000) | AID 1671202, 2021;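 note: 0% = both proteins with DMSO and 100% = one protein alone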
Pf apPOL block – Pf-apPOL inhibitors, biochemical, fluorescence. Recombinant Pf-apPOL, molecular beacon fluorescence, 1.5 h. AID 1794808, 2022. inhibition, % at 10 µM. actives 0.25% (n = 210,000)
* hit, by the source's call; . = not tested or not shown. In the library only some 3.6% were active in any assay of this set; here they are far more common. Cut-off read from the data, not from the text of the source: active = inhibition above about 50%; inactive = the rest.

SMILES	mHTT-CaM PPI inh	Pf apPOL block
Cc1cccc(N2CCN(C(=O)c3ccc(-c4cccnc4)nc3)CC2)c1C	64*	0
CN(CC(=O)NC1CCCCCC1)S(=O)(=O)c1ccc2[nH]c3c(c2c1)CCCC3	59*	-1
CN(C)/C=C/c1c(C=O)c2cc([N+](=O)[O-])ccc2n1C	100*	-7
CCCn1cnnc1C1CCN(C(=O)Cc2c[nH]c3ccccc23)CC1	13	2
COc1ccc(OC)c(CNC(=O)C2CCN(c3nc4ccc(C)cc4[nH]3)CC2)c1	-2	-15
OCCCn1c(-c2ccccc2)csc1=Nc1cccc(Cl)c1	92*	-5
CC(=O)NC(=O)C(C#N)=CN1CCN(c2ccccc2)CC1	.	0
CC1CCCCN1Cc1c(O)ccc2c1OC(=Cc1cc3ccccc3o1)C2=O (stereo not given)	-2	-20
O=C(O)c1ccc(NCn2nnc3ccccc32)cc1	-2	-1
Cc1nc(N2CCN(C(=O)c3ccc(F)cc3F)CC2)cc(-n2ccnc2)n1	-3	-7
Cc1nc(-c2ccncc2)nc2c1CCC(=O)N2Cc1ccco1	22	-8
O=C(Nc1nc(-c2ccccn2)cs1)c1sc2ccccc2c1Cl	100*	-2
COc1ccc(CN2CCN(C(=O)c3ccc([N+](=O)[O-])cc3)CC2)c(OC)c1	6	-9
CCCN1C(=O)Cc2cc(C(=O)N3CCN(c4ccc(F)cc4)CC3)ccc21	51*	-5
CCOc1ccc(C(=O)Nc2c3c(nn2-c2ccc(OC)cc2)CSC3)cc1OCC	28	-8
CCOc1ccc(NC(=O)N2CCc3cn(CCOC)c4cccc(c34)C2)cc1	1	-1
Clc1ccc(N2Cc3ccccc3C2)cc1Cl	87*	-2
COc1ccc(Br)cc1CN(CCc1ccc2c(c1)OCO2)Cc1cccnc1	57*	-10
CCN1C(=O)NC(=O)/C(=C/c2cn(CCOc3ccc(F)cc3)c3ccccc23)C1=O	13	-4
COc1cccc(C=C2Oc3cc(OC(=O)N4CCOCC4)ccc3C2=O)c1OC	-6	-6
Cc1ccc(C(=O)N2CCCC(c3ccnc(Nc4ccc(F)cc4)n3)C2)s1 (stereo not given)	82*	0
COc1ccccc1-c1nnc(SCC(=O)NNC(=S)Nc2ccc(C)c(C)c2)n1-c1ccccc1	.	-337
COc1cccc(N(C(C)=O)C2=C(NC3CCCCC3)C(=O)c3ccccc3C2=O)c1	62*	6
Cc1nc(-c2cnccn2)nc2c1CCC(=O)N2Cc1ccncc1	60*	59*
CCOCCCNC(=O)CN1C(=O)/C(=C/c2ccc(C(F)(F)F)cc2)Sc2ccccc21	16	-26
SMILES	mHTT-CaM PPI inh	Pf apPOL block
O=C(NCc1ccccc1Cl)c1ccc2c(c1)NC(=O)C(N1CCCC1)S2 (stereo not given)	6	-16
O=c1oc2ccc(Br)cc2cc1-c1nc2ccccc2[nH]1	-5	83*
CCc1nc2nc(C)cc(N3CCN(c4ccc(C)cc4C)CC3)n2n1	63*	-8
Cc1ccc(CNC(=O)c2cc3n(n2)CCCN(Cc2cccc(C)c2)C3=O)cc1	-1	-2
Cc1ccccc1Cn1nc(C)c(NC(=O)c2noc3c2CCCC3)c1C	15	-2
Cc1ccc(-c2csc3ncnc(Nc4ccc(N5CCOCC5)cc4)c23)cc1	60*	0
Cc1ccc(CNC(=O)C2CCCN(c3nnc4ccccn34)C2)cc1C (stereo not given)	7	-9
Cc1cc(Br)cc2c1NC(=O)C2(O)N1CCOCC1 (stereo not given)	-5	-2
COCCCNC(=O)C1CCN(Cc2cc3ccccc3n2Cc2cccc(F)c2)CC1	51*	4
O=C(CN1C(=O)C(c2ccccc2)=NC12CCCCCC2)Nc1ccc(F)c(F)c1	-1	-10
O=C(Nc1ccc2c(c1)C(=O)NCC2)c1cc2ccccc2o1	-2	-10
COc1ccc(/C=C2/C(=O)ON=C2C)cc1Br	14	-12
COc1ccc(C(=O)Nc2ccccc2C(=O)Nc2cccc(OC)c2)cc1	-1	-10
O=C(Nc1ccc(Br)cc1)/C(=C1\Nc2ccc([N+](=O)[O-])cc2N1)[N+](=O)[O-]	16	52*
Cc1ccccc1C(=O)Nc1ccc2nc(SCC(=O)NCC3CCCO3)sc2c1 (stereo not given)	4	-4
O=C(c1ccc(N2CCCC2)nn1)N1CCN(c2ncccn2)CC1	-9	-3
CC1CCCCC1NC(=O)c1cccn2c(=O)c3sccc3nc12 (stereo not given)	3	-7
O=S(=O)(Nc1ccccc1)c1ccc2[nH]c3c(c2c1)CCCCC3	100*	-6
COc1ccc(CNC(=O)C2CCCN(c3nnc4c(Cl)cccn34)C2)cc1OC (stereo not given)	10	-6
COc1ccc(CNC(=O)Cc2ccccc2)cc1OC	-3	6
CCN(CC)S(=O)(=O)c1cc(C(=O)Nc2ccc(Cl)cc2)ccc1OC	0	-7
